SMILES strings stand for the structures. Compounds without any hit were thinned out: in the full panel of roughly 83,000, 20% have a hit.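 96-well plates, one dose, 48 hours. Percent growth reported; active if below 10.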 A number with no mark means an inactive call. Active and inactive are the calls of the source.

The test deals with HOP-92 NSCLC. The test can be described thus: NCI-60 one-dose screen, 48 h (100 = growth as untreated, 0 = no growth, -100 = all killed). To be noted: 10 µM unless noted.
As for `OC(c1ccccc1)c1nnc(SCc2ccccc2)n1Cc1ccccc1` (stereo not given), the growth is 58.8%. As for `COc1ccc(/C=C2\SC(=Nc3ccccc3)NC2=O)cc1`, the growth is -64.5% (active). In the case of `COc1ccc(-n2c(C(O)c3ccccc3)nn(CN3CCOCC3)c2=S)cc1` (stereo not given) it was 82.6%. `CN(O)c1nc(N(C)O)nc(N2CCOCC2)n1`: the growth is 52.4%. As for `O=C(NC(=S)Nc1cccc(NC(=S)NC(=O)c2ccccc2)c1)c1ccccc1`, the growth is 34.8%. In the case of `Cn1c2c(c(=O)[nH]c1=O)NC1=C(C(=O)c3ccccc31)C1(C=C(O)c3ccccc31)N2` (stereo not given), the growth was 75.7%. Turning to `Nc1nc(Nc2cccc(F)c2)nc2ccccc12`, the growth is -2.46% (active).

With `COc1cc(OC)cc(N2C(=O)N(Cc3ccc(C(C)(C)C)cc3)c3ccccc3S2(=O)=O)c1`, the growth was 56.1%. Turning to `CC/C=C\C[C@H](O)C/C=C1/C(=O)C=C[C@@H]1C/C=C\CCCC(=O)OCCS(=O)(=O)c1ccccc1`, the growth is 110%. In the case of `COc1ccc(C2Nc3ncnc(N)c3N=C3c4ccccc4C(=O)C32)cc1` (stereo not given) it was 55.4%; in that of `O=CCCCC(O)C=O` (stereo not given), 107%. As to `COC(=O)/C(=C\c1c(-c2ccccc2)[nH]c2ccccc12)S(C)(=O)=O`, the growth was 65.4%. In the case of `COc1ccc(-c2nsc3c2NC(=O)CC3c2ccsc2)cc1` (stereo not given) it was 71.9%. Turning to `FC(F)(F)c1cccc(Nc2nc(-c3ccccc3)nc3ncccc23)c1`, the growth is -67.3% (active). As for `COC(=O)/C(=C\c1c(C)[nH]c2ccccc12)S(=O)(=O)c1ccccc1`, the figure is 21.5%.

(Values after PubChem BioAssay (NCI).)
